A selection: hits, their analogues and other compounds. The true share with any hit is near 19%.
AMA1 RON2 block = AMA1-RON2 (P. falciparum) interaction inhibition | AlphaScreen AMA1-biotinylated RON2 peptide binding | Potency, µM (highest dose often 58.2 µM), hits mostly inhibitors | hit rate 0.2% among 360,000 | AID 720542; note: nearly all actives have a fitted effect of over 45% in size
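AMA1 (3D7) with his tag at 25 nM final met compounds first, then biotinylated RON2 peptide at 25 nM; detection used donor plus acceptor beads, 10 µg/mL apiece, read by AlphaScreen after 30 min at room temperature.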
Cycloheximide cs = affects cycloheximide protein synthesis inhibition readout, counter-screen. hit rate 12% among 300,000. AID 2314. max response, %. cell reporter, cycloheximide protein synthesis inhibition counterscreen; in the data active = max response mostly above about 13%, no sharp cut-off; inactive = mostly below about 14%; note: read at 38.3 µM for the half of the compounds with a filed dose
Pf growth 48h = inhibits P. falciparum growth in the first generation, 48 h | P. falciparum luciferase growth in erythrocytes, 48 h | Potency, µM (series often up to 28.7 µM), actives largely listed as inhibitors | hit rate 5.9% among 310,000
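Parasite viability was followed by luminescence of a genomically integrated firefly luciferase. Cultures held 0.1% parasitemia at 2% hematocrit (final), incubated under 5% CO2 at 37 C.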
Shiga toxin inh = inhibitors of Shiga toxin in Vero cells. hit rate 9.2% among 290,000. AID 2315. Vero cells, Shiga toxin protein synthesis inhibition reporter. inhibition, % at 38.7 µM; in the data active = inhibition mostly above about 28%, no sharp cut-off; inactive = mostly below about 43%
Pf growth 96h = P. falciparum growth inhibition at 96 hours; P. falciparum luciferase reporter growth, 96 h; Potency, µM (highest dose often 28.7 µM), actives largely listed as inhibitors; hit rate 6.9% among 320,000; AID 504834
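Two-generation exposure (96 h) targets delayed-death phenotype. Reporter parasites carrying integrated firefly luciferase, in red cells at 2% hematocrit and 0.05% parasitemia final, kept at 37 C, 5% CO2; luminescence loss indicates inhibition.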
SARS PLpro yeast = SARS-CoV PLP inhibition in yeast; S. cerevisiae expressing SARS-CoV PLpro, growth rescue; Potency, µM (series often up to 32.9 µM), most hits filed as activators; hit rate 0.19% among 330,000; AID 485353; calls by dose curve; note: nearly all actives have a fitted effect of over 55% in size
Of the large screens only hits and unclear results are named; the others gave an inactive call; ! = not confirmed by another sample. Unless noted, calls come from the whole dose curve; as a rule, active = well fitted curve in the direction sought with a large enough effect; inconclusive = small, poorly fitted or top-dose-only effect, or another doubt; inactive = no such curve, though single readings can be large; an effect the other way counts as inactive or inconclusive.

N/C(=N\OC(=O)C(c1ccccc1)c1ccccc1)c1cccnc1	Pf growth 48h inconclusive, Pf growth 96h 10.4µM
Cc1cc(NC(=O)CCC(=O)N(Cc2ccco2)C2(C(=O)NC3CCCCC3)CCCC(C)C2)no1 (stereo unspecified)	Pf growth 96h inconclusive
CC(C)CC1NC(=O)c2cc(Cl)ccc2-n2c1nc1ccc(F)cc1c2=O (stereo unspecified)	none (no result: AMA1 RON2 block, Cycloheximide cs, Pf growth 48h, Shiga toxin inh, Pf growth 96h)
CCOC(=O)c1ccc(-n2cnc(-c3ccc([N+](=O)[O-])cc3)c2)cc1	none (no result: Cycloheximide cs, Pf growth 48h, Shiga toxin inh, Pf growth 96h, SARS PLpro yeast)
COc1ccc(OCCCCN(C)Cc2ccccc2)cc1	AMA1 RON2 block inconclusive (no result: Shiga toxin inh)
Cc1cc(O)c(NC(=O)c2ccco2)cc1C	Cycloheximide cs 57.4, Shiga toxin inh 99.4
O=C(CCl)N1CCN2C(=O)c3ccccc3C12c1ccc(Cl)cc1 (stereo unspecified)	Pf growth 96h inconclusive
COc1cccc(OCC(O)CN2CCC(CN3C(=O)c4cccc5cccc(c45)C3=O)CC2)c1 (stereo unspecified)	AMA1 RON2 block inconclusive, Pf growth 48h inconclusive, Pf growth 96h inconclusive
Cc1cc(C(=O)COc2cc(F)ccc2[N+](=O)[O-])c(C)n1CC1CCCO1 (stereo unspecified)	none (no result: Cycloheximide cs, Pf growth 48h, Shiga toxin inh, Pf growth 96h)
O=C(O)c1ccccc1Nc1cc(Cl)cc(Cl)c1	none (no result: AMA1 RON2 block, Pf growth 48h, Pf growth 96h, SARS PLpro yeast)
CCOC(=O)C1CCCN(C(=O)Cn2c(=O)c3cccn3c3cccnc32)C1 (stereo unspecified)	Pf growth 96h 10µM
O=C(COc1ccc([N+](=O)[O-])cc1)Nc1ccc(NC(=O)c2ccccc2)cc1	none
C/C(=N\NC(=O)c1ccc(Cl)cc1)c1ccc(N2CCOCC2)cc1	Cycloheximide cs 25
COc1ccc(/C=C2\SC(=S)N(CCCC(=O)Nc3ccc(C(=O)O)cc3)C2=O)cc1OC	Pf growth 48h 12µM, Pf growth 96h inconclusive
C/C(=N\Nc1ccccc1[N+](=O)[O-])c1ccc(N2CCOCC2)cc1	AMA1 RON2 block inconclusive, Cycloheximide cs 21, Shiga toxin inh 86
COc1ccc(F)cc1C(=O)C1CCCN(C(=O)c2ccc(C(C)=O)s2)C1 (stereo unspecified)	none
OCC(O)CO	none (no result: AMA1 RON2 block, Cycloheximide cs, Shiga toxin inh, SARS PLpro yeast)
COc1ccc(S(=O)(=O)N2CCN(C)CC2)cc1NC(=O)c1ccccc1	Pf growth 96h inconclusive
CC1(C)C(c2cccs2)=NC(c2ccccc2)N1O (stereo unspecified)	Pf growth 96h 9.3µM
S=C(NCc1ccco1)Nc1ccccc1Cl	Cycloheximide cs 20.3
CC1CC=CC2C1C(=O)N(Cc1ccccc1)C2c1ccc2ccccc2c1C=Cc1ccccc1 (stereo unspecified)	none (no result: AMA1 RON2 block, Pf growth 48h, Pf growth 96h, SARS PLpro yeast)
CCOc1ccc(N=C2NC(=O)S/C2=C\c2ccc(Cl)cc2)cc1	none
CCOC(=O)Cn1nc(C)c(NC(=O)COc2ccc(OC)cc2)c1C	none
CS(=O)(=O)N(CC(=O)NCCSC1CCCCC1)c1ccc2c(c1)OCO2	Pf growth 48h 5.22µM
O=C(Nc1ccccc1)Nc1ccc(NC(=O)c2ccccc2O)cc1	none
CS(=O)(=O)N1CCN(Cc2ccc(C(F)(F)F)cc2)CC1	Pf growth 96h 9.28µM (no result: Pf growth 48h)
CC1CN(C(=O)C2(C)CC2(Br)Br)CC(C)O1 (stereo unspecified)	none
CC(=O)Oc1ccc(N2C(=O)C3C(C2=O)C(C(=O)c2ccc(Cl)cc2)N2CCCC32)cc1 (stereo unspecified)	Cycloheximide cs 28.7
Cc1cc(N2CCCC2)nc2ccccc12	none
CCOC(=O)Cc1csc(NS(=O)(=O)c2ccc(Cl)cc2)n1	Pf growth 48h inconclusive, Pf growth 96h 8.3µM
Clc1cccc(Cl)c1C[n+]1ccc2ccccc2c1	Pf growth 48h 2.1µM
Cc1cc(C)nc(N2CCCC(C(=O)Nc3cc(F)ccc3C)C2)n1 (stereo unspecified)	Pf growth 96h inconclusive
CCN(CC)S(=O)(=O)c1cccc(C(=O)Nc2nnc(C)s2)c1	none
O=C(c1ccco1)N1CCN(Cc2ccccc2Br)CC1	Cycloheximide cs 34, Shiga toxin inh 56, Pf growth 96h inconclusive
N#Cc1cc2cc3c(cc2nc1SCC(=O)N1CCOCC1)OCO3	Cycloheximide cs 28.3, Shiga toxin inh 83.1, Pf growth 96h inconclusive
CCOc1ccc(NC(=O)c2cc3ccccc3cc2OC)cc1	Cycloheximide cs 36, Shiga toxin inh 60
CCCOc1ccc(C(=O)Nc2ccc3c(c2)OCCO3)cc1	Cycloheximide cs 36.4, Shiga toxin inh 72.8
O=C(Nc1ccc(SC(F)F)cc1)C1=COCCO1	Cycloheximide cs 34, Shiga toxin inh 70, Pf growth 96h 1.7µM
COCCN1C(=O)N(c2cccc(OC)c2)C(=O)C1CC(=O)Nc1cccc(F)c1 (stereo unspecified)	Pf growth 96h 4.15µM

Screening data deposited in PubChem by National Center for Advancing Translational Sciences (NCATS).
